Rows were chosen to be rich in hits. Some 12% of all compounds tested hit in one or more screens of this group.
PLK1 PBD inh = PLK1 (human) polo-box domain binding inhibition. AID 720504. Potency, µM, inactives show max response, negative = inhibition, usual class: inhibitors. 360,000 compounds, 2.8% hits. P53350. Plk1 PBD binding of FITC phosphopeptide, fluorescence polarization; note: potency is the fitted concentration of half-maximal effect; series mostly up to about 57 µM; % is set by controls: 0 for no effect and ±100 for the full control effect; nearly all actives have a fitted effect of over 65% in size
Target sequence (P53350 whole entry, looked up, the tested form may be a part): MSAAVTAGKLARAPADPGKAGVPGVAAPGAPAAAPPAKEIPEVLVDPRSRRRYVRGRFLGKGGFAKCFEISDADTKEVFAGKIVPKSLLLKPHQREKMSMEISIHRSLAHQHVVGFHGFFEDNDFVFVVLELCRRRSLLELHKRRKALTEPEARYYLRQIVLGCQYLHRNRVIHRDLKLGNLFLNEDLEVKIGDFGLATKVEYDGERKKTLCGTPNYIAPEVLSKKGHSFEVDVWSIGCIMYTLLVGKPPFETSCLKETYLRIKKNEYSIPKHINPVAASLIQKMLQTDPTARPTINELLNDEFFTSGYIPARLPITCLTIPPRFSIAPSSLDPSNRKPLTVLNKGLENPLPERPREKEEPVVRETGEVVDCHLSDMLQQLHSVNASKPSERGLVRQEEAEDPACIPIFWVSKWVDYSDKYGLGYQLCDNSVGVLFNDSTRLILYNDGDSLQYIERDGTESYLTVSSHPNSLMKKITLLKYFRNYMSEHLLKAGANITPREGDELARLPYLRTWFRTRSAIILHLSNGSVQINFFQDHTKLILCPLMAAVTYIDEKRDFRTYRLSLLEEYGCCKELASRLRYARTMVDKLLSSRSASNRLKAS
G9a inh = inhibitors of human histone lysine methyltransferase G9a | G9a H3K9 monomethylation, AlphaScreen, 2 h | 350,000 compounds, 8.8% hits | Potency, µM (top dose mostly 102 µM), for inactives: at the top dose activity, negative = inhibition, usual class: inhibitors; note: potency is the fitted concentration of half-maximal effect; % is set by controls: 0 for no effect and ±100 for the full control effect; nearly all actives have a fitted effect of over 75% in size
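Methyltransferase reactions run at room temperature for 2 h (20 nM enzyme, 500 nM biotin-H3K9 peptide, 20 uM SAM) after a 15 min compound preincubation; product detected by AlphaScreen beads and anti-H3K9me1 antibody.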
HP1b chromo inh = inhibitors of HP1-beta chromodomain binding to methylated histone tails | P83916 | AlphaScreen HP1-beta / biotin-H3K9me3 peptide binding | Potency, µM (titrated, usually from 114 µM), without a hit: at the highest dose activity change, negative = inhibition, actives largely listed as inhibitors | 390,000 compounds, 0.56% hits; note: potency is the fitted concentration of half-maximal effect; nearly all actives have a fitted effect of over 70% in size
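HP1-beta protein (50 nM final) preincubated 30 min at room temperature with biotinylated H3(1-18)K9me3 peptide (50 nM) in PBS pH 7.4, 0.01% Tween-20, then compound added for 30 min. AlphaScreen streptavidin donor/nickel chelate acceptor beads (10 ug/mL final), 30 min dark, luminescence read.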
BAZ2B block = blocks human BAZ2B; AID 504333; Potency, µM (series often up to 114 µM), for the others: top-dose activity change, negative = inhibition, most hits filed as inhibitors; Q9UIF8; AlphaScreen BAZ2B-H3K14Ac peptide displacement; 360,000 compounds, 4.4% hits; note: potency is the fitted concentration of half-maximal effect; % is set by controls: 0 for no effect and ±100 for the full control effect; nearly all actives have a fitted effect of over 60% in size
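Complex of BAZ2B and biotin-H3K14Ac (50 nM apiece) forms over 30 min at RT, then faces library compounds up to 110 uM for another 30 min; AlphaScreen beads added, 20 min dark incubation, luminescence read.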
JMJD2A Tudor = JMJD2A Tudor domain (human) inhibition. O75164. AlphaScreen JMJD2A-Tudor / H3K4me3 peptide binding. Potency, µM (doses to about 114 µM), for inactives: at the top dose activity change, negative = inhibition, most hits filed as inhibitors. 390,000 compounds, 4.4% hits. AID 504339; note: potency is the fitted concentration of half-maximal effect; % is set by controls: 0 for no effect and ±100 for the full control effect; nearly all actives have a fitted effect of over 50% in size
PI5P4Ka inh = blocks human PI5P4K alpha kinase activity; P48426; PI5P4Kalpha enzyme, ADP-Glo luminescence, 60 min; stronger effect = lower value; max response, %; 330,000 compounds, 1.2% hits; active = max response of -50% or lower; inconclusive = between -30% and -50%; inactive = -30% or higher; note: value at the top dose of about 77 µM; % is set by controls: 0 for no effect and ±100 for the full control effect
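ADP-Glo luminescence end-point after a 60 min room-temperature kinase reaction. PI5P4Kalpha and substrate in HEPES pH 7.4 buffer with EGTA, 0.1% CHAPS and 5% DMSO; ATP at 5 microM final.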
Numbers without * were called inactive; ? = inconclusive; · = not tested or not shown; [ ] = another dose, or the depositor's remark. Unless noted, calls come from the whole dose curve; as a rule, active = well fitted curve in the direction sought with a large enough effect; inconclusive = small, poorly fitted or top-dose-only effect, or another doubt; inactive = no such curve, though single readings can be large; an effect the other way counts as inactive or inconclusive.

SMILES	PLK1 PBD inh	G9a inh	HP1b chromo inh	BAZ2B block	JMJD2A Tudor	PI5P4Ka inh
CN(CCOC(=O)/C=C/c1ccco1)Cc1ccccc1	?	14µM*	?	35µM*	25µM*	-10
Cc1ccc(C(=O)N2CCc3cc(CNC(=O)CSc4ccccc4)ccc32)cc1	·	5%[59 µM]	-13%	-15%	-27%	·
COc1ccc(N2CCN(C(c3cccs3)c3nnnn3C3CCCC3)CC2)cc1 (configuration not stated)	0%	?	-27%	?	?	·
O=C(CNC(=O)c1ccc(Cl)cc1)NC(CO)c1ccccc1 (configuration not stated)	1%	1%	21%	-7%	1%	-3
COc1ccc(-c2ccnc3c2c(=O)n(C)c(=O)n3C)cc1OC	·	-11%[59 µM]	22%	-12%	-6%	·
CN(C)CCNC(=O)c1ccc2c(c1)N(Cc1c(F)cccc1Cl)C(=O)c1ccccc1S2	·	16µM*	-5%	·	?	·
Cc1ccc2c(CC(=O)OCc3csc(C)n3)coc2c1	-3%	1%[59 µM]	28%	41%	18%	·
CCOC(=O)c1nc[nH]c1C	-2%	?	27%	2%	4%	·
O=C(Nc1ccc2nc(SCC(=O)N3CCCC3)sc2c1)c1cccc(Br)c1	·	-23%[59 µM]	15%	-16%	-15%	·
CCOC(=O)C1CCN(C(c2cc3ccc(C)cc3[nH]c2=O)c2nnnn2C2CCCCC2)CC1 (configuration not stated)	-8%	22µM*	7%	-5%	-18%	·
CCOC(=O)c1ccccc1NC(=O)Cc1c(C(=O)O)c(C)cn1C	·	1%[59 µM]	9%	-14%	-23%	·
CC1Cn2c(nnc2-c2ccccc2O)S1 (configuration not stated)	-3%	8.9µM*	33%	?	?	-1
Cc1sc2c(c1C)c(=O)n(-c1ccc(Cl)cc1)c(=O)n2Cc1cc(=O)n2cc(Br)ccc2n1	·	-4%[59 µM]	28%	1%	-9%	·
Cc1ccc(S(=O)(=O)CC(=O)Nc2nc(-c3ccccc3)cs2)cc1	-12%	26%[59 µM]	-1%	45%	-24%	-6
COCC(=O)NNS(=O)(=O)c1ccccc1[N+](=O)[O-]	-12%	18µM*	29%	-8%	-15%	2
CC1(C)CC(=O)C(C(c2cccc([N+](=O)[O-])c2)C2C(=O)CC(C)(C)CC2=O)C(=O)C1	-22%	1%[59 µM]	28%	0%	-16%	2
COc1ccc(-c2nsc(SCC(=O)NCc3ccc4c(c3)OCO4)n2)cc1	-2%	25µM*	50%	-4%	4%	12
O=C(CN1CCCCC1)Nc1c2c(nc3ccccc13)N(c1ccccc1)CC2	-8%	14µM*	?	56µM*	?	1
CCOc1cccc(/C=N/NC(=O)c2cccnc2)c1O	-4%	32%	58%	32µM*	89µM*	4
CCCCCSc1nc2sc3c(c2c(=O)n1-c1ccc(OC)cc1)CCN(C(C)=O)C3	·	11µM*	-18%	-38%	?	·
NS(=O)(=O)c1ccc(NC(=S)N2CCC(Cc3ccccc3)CC2)cc1	13µM*	14µM*	?	?	?	0
Oc1ccc(-c2sc(Nc3ccccc3)n[n+]2-c2ccc(F)cc2)cc1	-20%	35µM*	11%	?	-9%	-5
CCc1nnc(NS(=O)(=O)c2ccc(NC(=O)/C=C/c3ccc(F)cc3)cc2)s1	-15%	56µM*	6%	-30%	-10%	-8
S=C(c1cn(Cc2ccccc2)c2ccccc12)N1CCOCC1	-9%	25µM*	-13%	?	?	2
Cc1ccc(/C=N/n2c(-c3ccc(Cl)cc3)n[nH]c2=S)o1	-14%	·	35%	-11%	?	6
SMILES	PLK1 PBD inh	G9a inh	HP1b chromo inh	BAZ2B block	JMJD2A Tudor	PI5P4Ka inh
O=c1c2cc3c(cc2nc2sc(Nc4ccc(F)c(Cl)c4)nn12)OCO3	·	14%[59 µM]	48%	29%	-2%	·
CCOC(=O)c1cc(-c2ccccc2)sc1NC(=O)CC	21µM*	56µM*	?	10%	-32%[57.1 µM]	3
O=C(Nc1ccc(-c2nc3ccccc3o2)c(O)c1)c1cc(-n2cnnc2)ccc1Cl	-2%	6%[12.7 µM]	40%	-5%	-20%	·
CCC12CCCN3CCc4c(n(c5ccccc45)C(O)(C(=O)OC)C1)C32 (configuration not stated)	-16%	50µM*	-3%	-26%	-30%	1
COc1cc(OC)c(OC)cc1/C=C1/C(=O)N=C(N)N1C	21µM*	3%	20%	-17%	-32%	-28
N#C/C(=C\c1cccs1)C(=O)c1ccccc1Cl	1.5µM*	40µM*	30%	?	-15%	-4
CC(=O)Nc1c(Cl)c(Cl)c2c(c1Cl)C(=O)c1cc(Cl)ccc1-2	1%	·	-12%	·	-4%	-2
CCOC(=O)C1(C)CCCCCN1C(=O)c1ccc(OC)c(C(F)(F)F)c1 (configuration not stated)	2%	·	·	·	·	-4
O=C(Nc1n[nH]c(=S)s1)c1ccc2ccccc2c1	?	·	15%	-27%	-15%	-55*
C=Cc1ccc(CSc2nc(-c3ccc(C)cc3)nc3c2Cc2c(CO)cnc(C)c2O3)cc1	·	-31%[59 µM]	-3%	-24%	-15%	·
CCOc1ccc(NCc2ccccc2OCc2cccc(F)c2)cc1	-7%	10µM*	3%	?	?	2
COc1ccc(-c2cc(NCc3ccc(C)cc3)n3cnnc3n2)cc1	·	-53%[59 µM]	19%	-10%	-24%	·
COc1ccc(Cl)cc1-c1nc(SCC(=O)N(C)C)n[nH]1	-2%	-3%	28%	13%	-22%	-5
COc1ccc(OC)c(S(=O)(=O)Nc2ccc(O)c3ccccc23)c1	?	5.6µM*	71µM*	45µM*	?	-21
CCOC(=O)c1ccccc1NC(=O)NCc1cccn1Cc1ccc(F)cc1	·	16%[59 µM]	50%	-19%	0%	·
Cc1c(NC(=O)CN(c2ccccc2)S(=O)(=O)c2ccc(F)cc2)c(=O)n(-c2ccccc2)n1C	0%	·	18%	-11%	-3%	-1
CCS(=O)(=O)N1CCN(CC2CC3C=CC2C3)CC1 (configuration not stated)	-5%	11µM*	?	50µM*	1.3µM*	·
CCOc1ccc(C(=O)Nc2ccc3oc(-c4ccc5ccccc5c4)nc3c2)cc1	·	5%[59 µM]	25%	0%	6%	·

Bioassay records: PubChem BioAssay, National Center for Advancing Translational Sciences (NCATS)
